Assay outcomes (PubChem)
Sa growth 42C = S. aureus growth inhibition at 42 and 30 °C, primary screen, LtaS inhibitor project, RN4220, two temperatures. OD600, 20 h, 42 °C; stronger effect = lower value. relative growth, % (test concentration not listed). AID 720641, 2013. 170,000 tested, 0.53% active;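 active means relative growth at most 50% at the other temperature and 20+ points below 30 °C, or under 10% at both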
Sa helicase inh = inhibitors of S. aureus replicative helicase, primary screen, biochemical, fluorescence unwinding readout; 120,000 tested, 0.05% active; replicative DNA helicase (DnaC/DnaB), Staphylococcus aureus; purified S. aureus helicase, fluorescence unwinding assay; inhibition, % (concentration not given with the values); in the data active means inhibition above about 25%, passing the limit was not always enough;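 further: 0% = mean of negative control wells and 100% = mean of positive control wells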
Numbers without * were called inactive; . = not tested or not shown; ! = not confirmed by another sample. This excerpt belongs to a sample that is enriched for hits.

SMILES	Sa growth 42C	Sa helicase inh
CC1=NN(c2nc3ccccc3s2)C(=O)C1	92.4	.
Cc1onc(-c2c(Cl)cccc2Cl)c1C(=O)N[C@@H]1C(=O)N2[C@@H]1SC(C)(C)[C@@H]2C(=O)O	-0.4*	.
O=C(CC(Sc1ccc(Br)cc1)C(=O)O)c1ccc(Cl)cc1 (stereo unspecified)	2.0*	12.0
NC[C@H]1O[C@H](O[C@H]2[C@H](O)[C@@H](O[C@H]3O[C@H](CO)[C@@H](O)[C@H](N)[C@H]3O)[C@H](N)C[C@@H]2N)[C@H](N)C[C@@H]1O	-0.6*!	.
CC(C)(C)N(Cc1ccccc1)C(=O)C1COc2ccccc2O1 (stereo unspecified)	98.0	-2.0
OCCNc1ccc(C(F)(F)F)cn1	105.2	6.0
CCOc1ccc(NC23SCC(=O)C2CCc2ccccc23)cc1 (stereo unspecified)	2.0*	.
Cc1nn2c(nc1=O)NNC2(C)c1ccccc1 (stereo unspecified)	97.3	6.0
CCOc1ccc(Nc2oc(COc3ccccc3Cl)nc2C#N)cc1	77.5	-6.0
CN1CCC(N(C)C2CCN(Cc3ccccc3)CC2)CC1	95.5	7.0
N#CC(C#N)=C(N=C(c1ccccc1)c1ccccc1)C(F)(F)F	.	0.0
CO[C@@]1(NC(=O)Cc2cccs2)C(=O)N2C(C(=O)O)=C(COC(N)=O)CS[C@@H]21	-1.0*	.
Cc1nc2c(-c3ccccc3)c(C)[nH]n2c(=O)c1Cc1ccc(Br)cc1	0.1*	.
O=C1C=CC(=O)N1c1ccc(-n2nc(C(F)(F)F)cc2C(F)(F)F)cc1	37.9	.
COc1cccc2c1C(=O)c1c(O)c3c(c(O)c1C2=O)C[C@@](O)(C(C)=O)C[C@@H]3O[C@H]1C[C@H](N)[C@H](O)[C@H](C)O1	18.1	.
Cc1ccc(CN(C)c2nc(-c3cccnc3)nc3sc4c(c23)CCCC4)o1	2.1*	-6.0
CCn1c(CN2C(=O)c3ccccc3C2=O)nc2cc(S(=O)(=O)N(C)C)ccc21	103.7	-5.0
COc1ccccc1Oc1ccc(S(=O)(=O)N2CCOCC2)cc1	.	25.0
FC(F)(F)c1cc(-c2ccc3ccccc3c2)nn1C(=S)N1CCCCCC1	101.4	12.0
CC(=C\c1ccccc1)/C=C1/SC(=S)N(C2CCCCC2)C1=O	99.2	8.0
COc1ccc(-n2ncc3c2ncn2nc(-c4ccccc4)nc32)cc1	100.3	-5.0
CN(CCOc1ccccc1)CCOc1ccccc1	118.2	-11.0
CC1CCN(S(=O)(=O)c2ccc(NC(=O)Nc3ccccc3)cc2)CC1	31.5*	2.0
COc1ccc(C(c2ccc3cccnc3c2O)N2CCOCC2)cc1 (stereo unspecified)	8.8*	18.0
COc1cc(C2OCC3C(C)C=C(C)C2C3C)ccc1O (stereo unspecified)	105.4	10.0
SMILES	Sa growth 42C	Sa helicase inh
CCc1cc(-c2[nH]ncc2-c2cnn(-c3ccccc3)c2)c(O)cc1O	9.5*	17.0
COc1nc(OCC#N)nc(N(C)C)n1	96.4	4.0
NC(=O)C1Cc2ccccc2CN1Cc1c(O)ccc2ccccc12 (stereo unspecified)	90.5	25.0
O=C(O)c1ccccc1NCCc1ccc(F)cc1	146.6	17.0
COC(CN(C)S(=O)(=O)c1cccc2cccnc12)OC	103.5	4.0
CC1(C)C2CCC1(C)C(NC(=O)c1ccco1)C2 (stereo unspecified)	92.0	.
Cc1cc(OC(=O)c2cc(-c3ccc4c(c3)OCCO4)on2)ccc1Cl	109.6	.
Cc1ccc2c(c1)c1c3n2CC(O)CN=C3CCC1 (stereo unspecified)	93.0	20.0
O=C(CSc1nc(-c2ccccc2F)nc2cc(=O)[nH]n12)Nc1cccc(C(F)(F)F)c1	2.8*	.
COC(=S)Nc1cccc(C(F)(F)F)c1	94.5	.
NC[C@@H]1O[C@H](O[C@H]2[C@@H](O)[C@H](O[C@@H]3[C@@H](O)[C@H](N)C[C@H](N)[C@H]3O[C@H]3O[C@H](CN)[C@@H](O)[C@H](O)[C@H]3N)O[C@@H]2CO)[C@H](N)[C@@H](O)[C@@H]1O	96.0	.
CCc1nnc(NS(=O)(=O)c2ccc(N)cc2)s1	9.7*	3.0
CCCCn1cnc2cc(NCc3cc(OC)c(OC)c(OC)c3)ccc21	99.0	19.0
CO[C@@]1(NC(=O)CSCC#N)C(=O)N2C(C(=O)O)=C(CSc3nnnn3C)CSC21 (stereo partly specified)	-0.6*	.
C=C(C)C1Cc2cc3ccc(=O)oc3cc2O1 (stereo unspecified)	102.7	1.0
COC(=O)COc1cc(C)ccc1C	95.1	19.0
Cc1ccc(CN(C)Cc2cc(=O)oc3cc4c(cc23)CCC4)o1	70.8	7.0
CC(C)c1ccc(NC(=S)Nc2cccc(C(F)(F)F)c2)cc1	-2.1*	.
Cc1ccc(S(=O)(=O)/N=C2\C=C(Sc3ncn[nH]3)C(=O)c3ccccc32)cc1	2.3	17.0
CCn1c(O)c(C2=c3cc(Cl)ccc3=NC2=O)c2ccccc21	92.8	-13.0
O=C1N(Cc2ccccc2)c2cccc3cccc(c23)N1Cc1ccccc1	112.5	-1.0
CCN(CC)c1nnc(Cl)c2ccccc12	.	-12.0
CCCC1CCC(c2ccc(C(N)=O)cc2)CC1 (stereo unspecified)	73.6	-12.0
CCc1oc2ccccc2c1C(=O)c1cc(Br)c(O)c(Br)c1	4.4*!	.
C1CCCC(NCCCN2CCOCC2)CC1	104.0	12.0
SMILES	Sa growth 42C	Sa helicase inh
C=C1c2cccc(O)c2C(O)=C2C(=O)C3(O)C(O)=C(C(N)=O)C(=O)C(N(C)C)C3C(O)C12 (stereo unspecified)	4.3*	-26.0
O=c1[nH]c(=O)n(C2C[C@@H](O)[C@@H](CO)O2)cc1F (stereo partly specified)	-0.7*	.
Cc1cccc(Cn2nnc3c(=O)[nH]c(C4CCCN(C(=O)c5ccccc5Cl)C4)nc32)c1 (stereo unspecified)	92.8	.
Oc1c(Cl)cc(Cl)cc1C(O)(C(F)(F)F)C(F)(F)F	7.3*	21.0
CCCc1cc(O)c2c(C)cc(=O)oc2c1	5.2*	5.0
Cc1c(CCC#N)c(Cl)n2c(nc3ccccc32)c1C#N	88.2	6.0
O=S(=O)(c1cccs1)c1cccs1	93.9	.
O=C1c2ccccc2C(=O)c2sccc21	1.6*	-18.0
CCc1ccc(OCC(=O)c2c(O)c3ccccc3oc2=O)cc1	4.4*	32.0
O=C(c1ccccc1N=Nc1c(O)[nH]c(=O)[nH]c1=O)N1CCOCC1	75.4	-5.0
Cc1ccc2oc(=O)c3cc(C(=O)NCCN4CCCCC4C)sc3c2c1 (stereo unspecified)	104.4	46.0*
CC1Cc2ccccc2N1C(=O)Nc1ccc(Cl)c(Cl)c1 (stereo unspecified)	107.2	-1.0
CCCNC(=O)c1c(OC)cccc1OC	85.8	-2.0
CCCC(=O)N(Cc1ccccc1)C(C)C	100.6	3.0
CCN(CC(=O)NC1CCS(=O)(=O)C1)c1nc(-c2cccnc2)nc2sc3c(c12)CCCC3 (stereo unspecified)	85.9	14.0
